The test deals with T1, ETS1 (UniProt P14921).
T1 sequence: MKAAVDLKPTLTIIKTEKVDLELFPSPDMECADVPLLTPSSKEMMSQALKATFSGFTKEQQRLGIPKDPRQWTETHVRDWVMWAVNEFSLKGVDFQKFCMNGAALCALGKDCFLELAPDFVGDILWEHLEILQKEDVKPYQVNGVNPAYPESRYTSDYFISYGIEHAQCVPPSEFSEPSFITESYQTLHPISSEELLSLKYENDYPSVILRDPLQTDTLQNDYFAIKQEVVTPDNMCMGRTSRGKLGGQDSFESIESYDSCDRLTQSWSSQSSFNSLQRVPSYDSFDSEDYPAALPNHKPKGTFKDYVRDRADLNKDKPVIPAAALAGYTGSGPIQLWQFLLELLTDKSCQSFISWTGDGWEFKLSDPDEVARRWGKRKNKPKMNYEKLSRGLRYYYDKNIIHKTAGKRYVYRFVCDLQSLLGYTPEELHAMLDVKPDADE
In words: TF binding intensity (PBM fluorescence), negative control probe (arbitrary fluorescence units); higher = stronger binding. The method, then: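 gcPBM negative-control 36-bp genomic probes lacking TF binding sites. Each was incubated with recombinant human ETS1 or RUNX1 alone and detected by antibody fluorescence. Values are medians over replicate spots (4 spots for the ETS1-RUNX1 arrays, 3 for the ETS1-ETS1 array). The probes sit in constant array flanks that are not printed.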
In turn, “TACTACTATAAAGATGGATACATGTCGTTATACATT (protein concentration 10 nM)” showed a TF binding intensity of 106.

In the case of “TTAATTAAGCGGTTTATATCAAGAAAAAGGCATTTC (protein concentration 10 nM)”, the TF binding intensity is 115.

As to “AATGAATCTGCATGAATAAAAGGGTCAACACAGCAG (protein concentration 10 nM)”, the TF binding intensity worked out at 147.

Take “AGTATGAGTTTGAATACACAGAACCTTTCTCATTCT (protein concentration 10 nM)”: the TF binding intensity was 106.

Regarding “CCATTAGTTCATCTTACACTCTGCCCTTTAACGTGG (protein concentration 10 nM)”, the TF binding intensity was 127.

The sequence “CTTTCTAAAGAGAAAAGCTCCTTTGTACCACGTGTC (protein concentration 10 nM)” registered a TF binding intensity of 103.

Values taken from the supplement of paper PMC10681739.
